In all, about 340,000 compounds went through this assay and about 1,000 (0.29%) were called active. No stated cut-off is given here; in the data, inconclusive means inhibition above about 29% without an active follow-up result; inactive means below that. Not all results are given here. Potency and affinity values are given separately.
biological target: Genome polyprotein (Dengue virus type 2 (strain 16681-PDK53)) (UniProt P29991); experiment: flavivirus cap methylation enzyme inhibition – biochemical, confirmation dose response, primary screen (AID 588689); settings: Dengue-2 NS5 methyltransferase capping enzyme assay, at 25 µM, active compounds read high
Sequence (P29991 whole entry, looked up): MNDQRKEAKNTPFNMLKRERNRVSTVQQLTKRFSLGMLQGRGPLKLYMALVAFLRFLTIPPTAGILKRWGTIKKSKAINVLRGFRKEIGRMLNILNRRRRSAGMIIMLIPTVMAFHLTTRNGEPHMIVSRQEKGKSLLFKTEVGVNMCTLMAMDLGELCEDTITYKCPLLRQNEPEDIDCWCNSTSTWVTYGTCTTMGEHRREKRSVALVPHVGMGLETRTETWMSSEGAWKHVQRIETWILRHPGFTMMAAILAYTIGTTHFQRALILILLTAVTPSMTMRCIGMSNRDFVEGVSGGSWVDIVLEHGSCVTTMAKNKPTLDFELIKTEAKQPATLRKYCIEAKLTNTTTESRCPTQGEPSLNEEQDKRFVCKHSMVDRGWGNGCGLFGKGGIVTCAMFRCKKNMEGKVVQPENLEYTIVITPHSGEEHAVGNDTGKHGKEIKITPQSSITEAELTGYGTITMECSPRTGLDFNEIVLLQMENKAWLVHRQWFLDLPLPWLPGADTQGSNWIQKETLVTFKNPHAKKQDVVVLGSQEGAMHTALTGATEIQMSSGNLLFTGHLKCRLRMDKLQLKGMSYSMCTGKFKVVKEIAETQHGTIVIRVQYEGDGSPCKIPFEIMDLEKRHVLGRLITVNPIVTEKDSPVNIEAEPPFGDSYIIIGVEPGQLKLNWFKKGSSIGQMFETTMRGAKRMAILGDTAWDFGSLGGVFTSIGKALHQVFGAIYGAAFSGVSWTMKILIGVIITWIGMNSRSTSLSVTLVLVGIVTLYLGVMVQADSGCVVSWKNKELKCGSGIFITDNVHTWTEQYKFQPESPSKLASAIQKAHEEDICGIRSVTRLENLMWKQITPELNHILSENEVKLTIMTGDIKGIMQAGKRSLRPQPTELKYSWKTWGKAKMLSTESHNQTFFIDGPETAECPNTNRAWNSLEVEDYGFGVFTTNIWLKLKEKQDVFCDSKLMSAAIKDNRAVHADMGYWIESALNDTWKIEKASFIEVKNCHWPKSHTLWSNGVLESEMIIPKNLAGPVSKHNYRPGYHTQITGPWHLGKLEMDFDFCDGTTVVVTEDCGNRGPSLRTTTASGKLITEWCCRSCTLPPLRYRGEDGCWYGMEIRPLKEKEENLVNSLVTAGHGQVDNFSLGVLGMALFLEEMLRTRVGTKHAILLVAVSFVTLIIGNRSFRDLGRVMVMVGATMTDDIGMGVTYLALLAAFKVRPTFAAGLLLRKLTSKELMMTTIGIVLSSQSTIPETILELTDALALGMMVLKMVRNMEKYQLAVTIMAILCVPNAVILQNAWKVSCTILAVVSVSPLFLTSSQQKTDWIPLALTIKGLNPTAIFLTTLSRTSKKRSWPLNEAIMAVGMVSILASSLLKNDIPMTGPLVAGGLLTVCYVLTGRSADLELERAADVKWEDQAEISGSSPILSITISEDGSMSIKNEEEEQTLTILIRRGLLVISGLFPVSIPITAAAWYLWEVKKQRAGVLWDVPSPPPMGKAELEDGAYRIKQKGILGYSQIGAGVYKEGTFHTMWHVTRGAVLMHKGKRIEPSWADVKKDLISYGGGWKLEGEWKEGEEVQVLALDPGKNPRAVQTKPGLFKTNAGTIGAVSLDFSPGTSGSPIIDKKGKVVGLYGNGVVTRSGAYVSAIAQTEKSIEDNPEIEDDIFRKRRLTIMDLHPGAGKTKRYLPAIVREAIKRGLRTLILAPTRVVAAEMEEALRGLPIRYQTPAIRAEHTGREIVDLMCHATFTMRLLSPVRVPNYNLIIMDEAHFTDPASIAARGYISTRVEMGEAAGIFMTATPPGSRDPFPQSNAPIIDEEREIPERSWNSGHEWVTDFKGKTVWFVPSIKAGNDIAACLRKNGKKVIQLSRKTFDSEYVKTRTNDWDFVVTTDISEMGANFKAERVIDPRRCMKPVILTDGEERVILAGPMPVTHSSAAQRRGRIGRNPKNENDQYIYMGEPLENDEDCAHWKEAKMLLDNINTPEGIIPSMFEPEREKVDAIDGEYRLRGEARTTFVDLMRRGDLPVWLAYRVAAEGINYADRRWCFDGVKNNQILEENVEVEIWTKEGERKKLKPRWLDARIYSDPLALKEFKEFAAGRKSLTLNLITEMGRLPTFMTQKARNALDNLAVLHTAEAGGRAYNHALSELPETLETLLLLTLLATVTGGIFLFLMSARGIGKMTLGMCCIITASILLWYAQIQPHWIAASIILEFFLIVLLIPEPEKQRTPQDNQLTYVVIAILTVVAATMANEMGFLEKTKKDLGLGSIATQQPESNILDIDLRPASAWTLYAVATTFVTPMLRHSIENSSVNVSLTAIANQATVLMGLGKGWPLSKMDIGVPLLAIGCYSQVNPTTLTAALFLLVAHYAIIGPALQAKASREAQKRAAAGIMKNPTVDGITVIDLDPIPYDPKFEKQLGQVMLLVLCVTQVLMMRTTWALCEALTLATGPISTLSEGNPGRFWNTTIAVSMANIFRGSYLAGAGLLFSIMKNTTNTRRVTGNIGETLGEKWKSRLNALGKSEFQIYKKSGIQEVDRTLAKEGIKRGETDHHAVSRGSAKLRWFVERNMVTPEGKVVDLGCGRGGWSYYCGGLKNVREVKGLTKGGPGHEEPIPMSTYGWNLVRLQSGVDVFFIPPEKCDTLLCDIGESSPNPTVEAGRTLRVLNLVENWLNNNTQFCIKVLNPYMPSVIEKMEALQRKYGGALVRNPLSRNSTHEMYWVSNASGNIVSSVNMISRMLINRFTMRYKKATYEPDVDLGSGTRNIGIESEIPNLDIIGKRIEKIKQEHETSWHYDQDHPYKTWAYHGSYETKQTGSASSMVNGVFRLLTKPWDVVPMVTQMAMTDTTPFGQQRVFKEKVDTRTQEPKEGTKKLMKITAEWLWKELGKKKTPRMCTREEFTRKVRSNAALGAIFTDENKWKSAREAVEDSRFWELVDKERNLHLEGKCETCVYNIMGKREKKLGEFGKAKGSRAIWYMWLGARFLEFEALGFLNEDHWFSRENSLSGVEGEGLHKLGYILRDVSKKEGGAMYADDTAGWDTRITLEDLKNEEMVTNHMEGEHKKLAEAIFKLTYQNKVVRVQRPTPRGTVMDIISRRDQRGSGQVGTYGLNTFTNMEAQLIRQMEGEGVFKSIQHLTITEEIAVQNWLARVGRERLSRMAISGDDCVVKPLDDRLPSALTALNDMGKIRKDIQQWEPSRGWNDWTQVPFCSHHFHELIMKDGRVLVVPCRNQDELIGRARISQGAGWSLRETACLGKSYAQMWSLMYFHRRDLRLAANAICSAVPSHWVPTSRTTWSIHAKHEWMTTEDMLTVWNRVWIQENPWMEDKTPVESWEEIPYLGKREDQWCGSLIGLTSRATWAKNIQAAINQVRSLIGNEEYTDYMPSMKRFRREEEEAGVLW

inhibition, inactive:
CC(C)(C)C(=O)CSc1nc2c(c(-c3cccs3)c1C#N)CCC2 -8.9%
CN1CCc2nc(SC(C(=O)O)c3ccccc3)c(C#N)c(-c3cccs3)c2C1 (centres undefined) 23.2%
Cc1ccc(CNC(=O)CCS(=O)(=O)c2ccc(Br)cc2)cc1 -2.71%
Cc1nc2ccccc2c(=O)n1NC(=O)c1ccc(C(C)(C)C)cc1 -7.84%
O=C(O)CC(NC(=O)C12CC3CC(CC(C3)C1)C2)c1cccc([N+](=O)[O-])c1 (centres undefined) 4.1%
O=C(O)c1cccc(-c2ccc(/C=C3/SC(=Nc4ccccc4)N(Cc4cccnc4)C3=O)o2)c1 3.26%
CCN=C1S/C(=C\c2ccc(-c3cccc(C(=O)O)c3)o2)C(=O)N1CC 0.91%
COc1ccc(C(=O)CN2C(=O)NC3(CCCc4ccccc43)C2=O)cc1 (centres undefined) -6.6%
O=C(O)Cn1c(CC(=O)N2CCCC2)nc2ccccc21 2.7%
O=[N+]([O-])c1ccccc1-c1ccc(/C=N/n2cnnc2)o1 1.62%
CCOC(=O)c1cc(-c2ccc(/C=C3/C(=O)NC(=O)C(C#N)=C3C)o2)ccc1Cl 44.5%
N#C/C(=C\c1ccc(-c2ccccc2[N+](=O)[O-])o1)C(N)=O -6.96%
CC1=C(C#N)C(=O)NC(=O)/C1=C\c1ccc(-c2ccc(C)cc2[N+](=O)[O-])o1 23.7%
O=C(O)/C(=C\c1ccc(-c2ccccc2[N+](=O)[O-])o1)c1ccccc1 25.4%
N#C/C(=C/c1ccc(-c2ccccc2[N+](=O)[O-])o1)C(N)=O -17.5%
CCN1C(=O)[C@H]2[C@@H](c3ccc(C)cc3)N3C(=O)N(c4cccc(Cl)c4)C(=O)[C@@]3(Cc3ccccc3)[C@H]2C1=O 0%
NC(=O)CSc1oc(-c2ccc(F)cc2)nc1S(=O)(=O)c1ccccc1 -9.82%
Cc1ccccc1NC(=O)C1CCC(=O)N1 (centres undefined) -6.11%
O=C(CNC(=O)c1cccc(S(=O)(=O)N2CCc3ccccc32)c1)Nc1ccccc1Br 2.25%
O=C(O)c1cc(N/N=C/c2ccncc2)ccc1Cl -3.81%
CSc1ccc(/C=N/Nc2ccc(Cl)c(C(=O)O)c2)cc1 -1.45%
COC(=O)C1SCC2C(=O)N(Cc3ccc(F)cc3)CC(=O)N21 (centres undefined) -5.39%
Cn1c(SCC(=O)Nc2ccc3nc(SCC(=O)N4CCCC4)sc3c2)nnc1-c1ccc(N)cc1 9.65%
O=c1c2ccccc2nc(SCc2cc([N+](=O)[O-])cc3c2OCOC3)n1-c1ccccc1 -2.94%

Reference: PubChem BioAssay AID588689 (Southern Research Specialized Biocontainment Screening …, 2011)
